By inhibition is commonly meant the change of the read-out against control, counted positive when it falls.

Each structure is given as a SMILES string. Unmarked numbers belong to inactive results. For some of these results: Potency and affinity values are given separately. Active and inactive are the calls of the source. Unless noted, the rule behind the calls is not given here.

20 compounds from PubChem BioAssay can be followed below.

A short description of test [1]: antimalarial activity against Dd2 strain (AID 2302;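 active = growth inhibition above 50% at the single 2 µM test dose, taken to imply half-maximal potency below 2 µM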;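 note: 0% = DMSO untreated growth and 100% = chloroquine plus artemisinin killed control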). Particulars: P. falciparum Dd2 in RBCs, LDH growth readout, 72 h; at 2 µM; active compounds read high.
A short description of test [2]: human hepatoma cell viability loss – ATP luminescence, cytotoxicity control for P. falciparum antimalarial project, primary screen (AID 2303;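 active = inhibition above 50%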;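 note: 0% = DMSO wells and 100% = digitonin-killed cells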). Particulars: HepG2 viability, 24-48 h, at 10 µM, active compounds read high.
The target in test [3] is L-lactate dehydrogenase (Plasmodium falciparum (isolate CDC / Honduras)) (UniProt Q27743). Put plainly: PfLDH activity inhibition – cell lysate, 3D7 strain, counter-screen for P. falciparum growth inhibition project (AID 2304).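 Note: 0% = vehicle and 100% = reference inhibitor.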 Particulars: P. falciparum 3D7 crude extract, LDH APAD/NBT absorbance; at 2 µM; active compounds read high. (In general: The purpose of a counterscreen is to sort out artefacts and off-target activity.)

Test [4] can be described thus: inhibition of 3D7 malaria parasite growth – strain 3D7 (AID 2306).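 Note: 0% = DMSO wells and 100% = chloroquine plus artemisinin control wells.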 The settings on record: P. falciparum 3D7 erythrocytic growth, LDH absorbance, 72 h; at 2 µM; active compounds read high.
Test [5] addresses Calcium-dependent protein kinase 1 (Plasmodium falciparum (isolate 3D7)) (UniProt P62344). Put plainly: PfCDPK1 kinase inhibitors, biochemical, TCAMS library (AID 1159585; cut-off not given, nearly all actives have IC50 up to about 0.98 µM;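 note: inhibitors leave more ATP so luminescence rises with inhibition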). The settings on record: recombinant PfCDPK1, Kinase-Glo ATP depletion luminescence. A general note: Kinase-Glo measures the ATP left after a reaction by luminescence.
Test [6] deals with Plasmodium falciparum protein kinase 6 (PK6, PF3D7_1337100) (UniProt Q8IDW1). Briefly: PfPK6 kinase inhibitors, biochemical, TCAMS library (AID 1159586). The settings on record: recombinant PfPK6, Kinase-Glo ATP depletion luminescence.
Test [7] has as its target Protein kinase 7 (PK7), Plasmodium falciparum 3D7 (PF3D7_0213400) (UniProt Q7YTF7). Briefly: inhibition of Plasmodium PK7 catalytic activity – biochemical, TCAMS antimalarial set, Kinase-Glo luminescence (AID 1159587). The settings on record: recombinant PfPK7, Kinase-Glo ATP depletion luminescence.
Test [8] concerns the target Calcium-dependent protein kinase 4 (Plasmodium falciparum (isolate 3D7)) (UniProt Q8IBS5). Put plainly: PfCDPK4 kinase inhibitors, biochemical, TCAMS library (AID 1159588; cut-off not given, nearly all actives have IC50 up to about 0.91 µM). The settings on record: recombinant PfCDPK4, Kinase-Glo ATP depletion luminescence.

Sequence of Calcium-dependent protein kinase 4 (Plasmodium falciparum (isolate 3D7)) (Q8IBS5 whole entry, looked up): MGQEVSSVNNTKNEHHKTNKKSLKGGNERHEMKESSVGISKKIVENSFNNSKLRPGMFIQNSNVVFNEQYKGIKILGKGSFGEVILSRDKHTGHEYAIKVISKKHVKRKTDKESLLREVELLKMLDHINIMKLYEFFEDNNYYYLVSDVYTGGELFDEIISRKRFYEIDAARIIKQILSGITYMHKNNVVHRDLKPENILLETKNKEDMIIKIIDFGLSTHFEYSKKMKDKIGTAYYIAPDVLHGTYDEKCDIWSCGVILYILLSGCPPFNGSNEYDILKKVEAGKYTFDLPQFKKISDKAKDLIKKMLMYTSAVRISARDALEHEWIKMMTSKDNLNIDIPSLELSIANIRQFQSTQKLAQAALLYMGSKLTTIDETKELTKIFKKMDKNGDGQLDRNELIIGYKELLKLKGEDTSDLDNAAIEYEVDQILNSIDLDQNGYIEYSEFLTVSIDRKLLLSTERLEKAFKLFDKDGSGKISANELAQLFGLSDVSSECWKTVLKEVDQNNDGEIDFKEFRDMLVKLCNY
Sequence of Calcium-dependent protein kinase 1 (Plasmodium falciparum (isolate 3D7)) (P62344 whole entry, looked up): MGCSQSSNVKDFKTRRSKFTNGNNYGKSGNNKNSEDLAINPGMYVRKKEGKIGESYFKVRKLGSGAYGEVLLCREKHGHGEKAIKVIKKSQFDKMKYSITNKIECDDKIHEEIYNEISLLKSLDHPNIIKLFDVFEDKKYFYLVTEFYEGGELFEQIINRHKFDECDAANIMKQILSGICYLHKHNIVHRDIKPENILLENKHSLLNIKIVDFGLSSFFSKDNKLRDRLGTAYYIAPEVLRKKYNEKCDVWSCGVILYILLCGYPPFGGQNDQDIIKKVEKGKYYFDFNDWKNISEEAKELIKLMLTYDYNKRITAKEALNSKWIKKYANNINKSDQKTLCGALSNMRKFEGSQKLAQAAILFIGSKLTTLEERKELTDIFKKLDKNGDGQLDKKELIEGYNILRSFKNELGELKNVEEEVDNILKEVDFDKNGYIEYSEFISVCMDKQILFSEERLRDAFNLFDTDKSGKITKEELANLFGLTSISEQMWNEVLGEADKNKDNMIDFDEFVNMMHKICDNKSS
Sequence of Plasmodium falciparum protein kinase 6 (PK6, PF3D7_1337100) (Q8IDW1 1-305): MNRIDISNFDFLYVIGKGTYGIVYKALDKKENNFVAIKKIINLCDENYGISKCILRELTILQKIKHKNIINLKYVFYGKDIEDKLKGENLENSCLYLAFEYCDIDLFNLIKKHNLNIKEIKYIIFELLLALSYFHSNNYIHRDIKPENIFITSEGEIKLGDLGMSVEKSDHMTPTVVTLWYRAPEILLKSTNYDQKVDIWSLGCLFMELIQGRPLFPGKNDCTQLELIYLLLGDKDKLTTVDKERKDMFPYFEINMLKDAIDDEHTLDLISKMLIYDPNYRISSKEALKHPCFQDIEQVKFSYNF
Sequence of Protein kinase 7 (PK7), Plasmodium falciparum 3D7 (PF3D7_0213400) (Q7YTF7 1-343): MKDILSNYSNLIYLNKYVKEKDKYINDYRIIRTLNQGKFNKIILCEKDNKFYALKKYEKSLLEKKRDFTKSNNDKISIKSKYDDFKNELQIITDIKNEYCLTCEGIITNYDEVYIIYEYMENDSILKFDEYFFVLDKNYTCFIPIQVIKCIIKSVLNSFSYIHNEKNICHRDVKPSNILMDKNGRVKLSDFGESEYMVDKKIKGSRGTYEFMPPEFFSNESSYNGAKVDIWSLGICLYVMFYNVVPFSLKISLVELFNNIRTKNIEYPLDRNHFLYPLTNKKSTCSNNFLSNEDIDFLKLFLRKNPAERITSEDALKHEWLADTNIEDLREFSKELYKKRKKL
Sequence of L-lactate dehydrogenase (Plasmodium falciparum (isolate CDC / Honduras)) (Q27743 whole entry, looked up): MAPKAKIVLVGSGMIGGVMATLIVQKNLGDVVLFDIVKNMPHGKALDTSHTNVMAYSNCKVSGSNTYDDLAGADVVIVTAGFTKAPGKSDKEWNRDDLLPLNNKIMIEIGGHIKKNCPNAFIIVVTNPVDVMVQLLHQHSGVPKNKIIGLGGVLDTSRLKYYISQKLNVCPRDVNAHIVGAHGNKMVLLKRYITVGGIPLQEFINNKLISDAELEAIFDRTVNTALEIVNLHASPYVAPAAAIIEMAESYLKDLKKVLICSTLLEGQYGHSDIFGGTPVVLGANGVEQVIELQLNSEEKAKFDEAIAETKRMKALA

On to `CC1CC(NCCCNc2cc(=O)c3ccccc3[nH]2)c2c(Cl)c(Cl)cc(Cl)c21` (stereo not given), for which the growth inhibition in test [1] is 52% (active); in test [4], 87% (active). Further, the results for the inhibition in test [2] and in test [3] were 6% and 2%, respectively. Besides, the outcome in test [5], in test [6], in test [7] and in test [8] was inactive.

`Cc1cc(NC(=O)Nc2ccc(Cl)cc2F)c2ccccc2n1`: the growth inhibition is 71% (active) in test [1] and 100% (active) in test [4]. The inhibition is 10% in test [2] and 2% in test [3]. Besides, the result in test [5], in test [6], in test [7] and in test [8] was inactive.

Regarding `c1ccc(Oc2ccc(Nc3ccnc4cc(-c5csc(CN6CCCCC6)n5)ccc34)cc2)nc1`, the growth inhibition is 95% (active) in test [1] and 100% (active) in test [4]. Further, the values for the inhibition in test [2] and in test [3] were 22% and -7%, respectively. For the same compound, the outcome in test [5], in test [6], in test [7] and in test [8] was inactive.

Take `O=C(Nc1ccc(Oc2ccccc2)cc1)N[C@H]1CCN(Cc2ccc(OCCCN3CCCCC3)cc2)C1`: the growth inhibition was 6% in test [1] and 103% (active) in test [4]. Moreover, the inhibition is 13% in test [2] and -6% in test [3]. The result in test [5], in test [6], in test [7] and in test [8] was inactive.

Turning to `COc1ccc2ccc(F)c(CCN3CCC(NCc4cc5c(cn4)OCCO5)CC3)c2n1`, the growth inhibition in test [1] is 36%; in test [4], 96% (active). The values for the inhibition in test [2] and in test [3] were 15% and 3%, respectively. Also, the outcome in test [5], in test [6], in test [7] and in test [8] was inactive.

`CCOc1ccccc1CCNCC1CCN(CC2CCCCC2)CC1`: the growth inhibition in test [1] is 59% (active); in test [4] it was 84% (active). The inhibition in test [2] was 35%; in test [3], -1%. Also, the outcome in test [5], in test [6], in test [7] and in test [8] was inactive.

Turning to `COc1ccc2ncc(C#N)c(CCN3CCC(NCc4ccc5c(c4)OCCO5)CC3)c2c1`, the growth inhibition in test [1] was 31%; in test [4] it was 96% (active). The inhibition in test [2] was 12%; in test [3] it was -4%. The result in test [5], in test [6], in test [7] and in test [8] was inactive.

As to `COc1ccc(C2C(C(=O)Nc3cc(C)ccc3OC)c3ccccc3C(=O)N2C)cc1` (stereo not given), the growth inhibition in test [1] is 3%; in test [4], 86% (active). In addition, the inhibition was 3% in test [2] and 1% in test [3]. The result in test [5], in test [6], in test [7] and in test [8] was inactive.

As to `O=c1ccc2ccc(F)cc2n1CCN1CCC(NCc2ccc(-c3ccccn3)s2)CC1`, the growth inhibition in test [1] was 30%; in test [4], 98% (active). The inhibition in test [2] was -12%; in test [3], -1%. The outcome in test [5], in test [6], in test [7] and in test [8] was inactive.

Turning to `NC(=O)c1sc(-n2cnc3ccccc32)cc1OCc1ccccc1[N+](=O)[O-]`, the growth inhibition was 46% in test [1] and 99% (active) in test [4]. Further, the inhibition in test [2] was 10%; in test [3], -2%. For the same compound, the result in test [5], in test [6], in test [7] and in test [8] was inactive.

In the case of `Nc1nc(N)c2c(CCc3ccc(Cl)c(Cl)c3)cccc2n1`, the growth inhibition in test [1] was 83% (active); in test [4], 101% (active). Besides, the inhibition in test [2] is 51% (active); in test [3], 6%. For the same compound, the outcome in test [5], in test [6], in test [7] and in test [8] was inactive.

For the compound `O=C(Nc1ccc(-c2cccc(-c3nc4ccc(F)cc4[nH]3)c2)cc1)Nc1ccsc1`, the figures for the growth inhibition in test [1] and in test [4] were 51% (active) and 101% (active), respectively. Also, the inhibition in test [2] is 34%; in test [3] it was 5%. Further, the outcome in test [5], in test [6], in test [7] and in test [8] was inactive.

For `COc1cc(Cc2cnc(N)nc2N)cc(OC)c1OCCCCC(=O)O`, the results for the growth inhibition in test [1] and in test [4] were -1% and 88% (active), respectively. For the same compound, the inhibition in test [2] and in test [3] was -4% throughout. Moreover, the outcome in test [5], in test [6], in test [7] and in test [8] was inactive.

As for `CCCc1cc(Cc2cnc(N)nc2N)cc(CCC)c1OCCCCC(=O)O`, the growth inhibition in test [1] was 23%; in test [4], 95% (active). In addition, the values for the inhibition in test [2] and in test [3] were 18% and -2%, respectively. The result in test [5], in test [6], in test [7] and in test [8] was inactive.

Turning to `Brc1cc(CNCCCNc2nc3ccccc3[nH]2)sc1Br`, the growth inhibition is 21% in test [1] and 100% (active) in test [4]. The inhibition was 10% in test [2] and 8% in test [3]. The outcome in test [5], in test [6], in test [7] and in test [8] was inactive.

With `NC(=O)c1ccsc1NC(=O)CNC(c1ccc(F)cc1)c1cccs1` (stereo not given), the growth inhibition in test [1] is 71% (active); in test [4] it was 92% (active). Moreover, the inhibition in test [2] was 31%; in test [3], -2%. Besides, the outcome in test [5], in test [6], in test [7] and in test [8] was inactive.

Take `Cc1cc(Cl)c(Cl)cc1NC(=O)Nc1cccc(C(F)(F)F)c1`: the growth inhibition in test [1] was 99% (active); in test [4], 93% (active). Also, the inhibition in test [2] was 1%; in test [3] it was -1%. In addition, the outcome in test [5], in test [6], in test [7] and in test [8] was inactive.

With `Nc1nc(N)c2nc(C3CC=CCC3)c(N)nc2n1` (stereo not given), the growth inhibition in test [1] was 0%; in test [4], 95% (active). Also, the inhibition was 67% (active) in test [2] and -5% in test [3]. Further, the result in test [5], in test [6], in test [7] and in test [8] was inactive.

With `CCCC(C)NC(=O)/C=C/c1ccccc1-c1cccc(OC)c1` (stereo not given), the figures for the growth inhibition in test [1] and in test [4] were 59% (active) and 87% (active), respectively. In addition, the figures for the inhibition in test [2] and in test [3] were 0% and 3%, respectively. In addition, the outcome in test [5], in test [6], in test [7] and in test [8] was inactive.

Take `O=C(Cc1ccccc1)NC(CCN1CCC(NC(=O)c2ccc(Cl)cc2)CC1)c1ccc(Cl)c(Cl)c1` (stereo not given): the figures for the growth inhibition in test [1] and in test [4] were 23% and 85% (active), respectively. Further, the inhibition was 17% in test [2] and -2% in test [3]. In addition, the result in test [5], in test [6], in test [7] and in test [8] was inactive.
